According to PubChem BioAssay AID999 (SRMLSC, 2007):
The source made the active and inactive calls.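 How the source made its calls: active means viability at or below 21.59%, 3 SD under the median of tested compounds; inactive means the rest.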

Assay: viability loss in PTEN-deleted cells – cell-based, validation, diverse DP compound set (AID 999);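 further: 100% = median luminescence of untreated cell control wells and 0% = no signal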
Details: HCT116 PTEN-null viability, CellTiter-Glo, 60 h; at 10 µM; hits give low values

Row | SMILES | viability
1 | CC(C)NCC(O)COc1cccc2ccccc12 (stereo unspecified) | 89.1% (inactive)
2 | CCOC(=O)c1c(N)sc(C)c1-c1ccccc1 | 105% (inactive)
3 | COc1ccc(/C=C/c2cc(OC)cc(=O)o2)cc1 | 85.2% (inactive)
4 | CCCC[C@@H](C=O)NC(=O)[C@H](CC(C)C)NC(=O)[C@H](CC(C)C)NC(C)=O | 15.1% (active)
5 | COc1cc(-c2ccc(=O)[nH]n2)ccc1OC(F)F | 94.7% (inactive)
6 | NS(=O)(=O)c1cc(C(=O)O)c(NCc2ccco2)cc1Cl | 104% (inactive)
7 | CCOC(=O)C(C)(C)Oc1ccc(Cl)cc1 | 100% (inactive)
8 | C=C1OC(CO)(n2cnc3c(N)ncnc32)C(O)C1O (stereo unspecified) | 92.8% (inactive)
9 | Cc1cc(CC(=O)O)n(C)c1C(=O)c1ccc(Cl)cc1 | 95.5% (inactive)
10 | O=c1[nH]cnc2ccccc12 | 82.7% (inactive)
11 | CN1CCN(C2Cc3ccccc3Sc3ccc(S)cc32)CC1 (stereo unspecified) | 50.3% (inactive)
12 | CC1=C(/C=C/C(C)=C/C=C/C(C)=C/C=C/C=C(C)/C=C/C=C(C)/C=C/C(=O)[C@]2(C)C[C@@H](O)CC2(C)C)C(C)(C)C[C@H](O)C1 | 80.7% (inactive)
13 | Cc1c2oc3c(C)ccc(C(=O)N[C@@H]4C(=O)N[C@H](C(C)C)C(=O)N5CCC[C@H]5C(=O)N(C)CC(=O)N(C)[C@@H](C(C)C)C(=O)O[C@@H]4C)c3nc-2c(C(=O)N[C@@H]2C(=O)N[C@H](C(C)C)C(=O)N3CCC[C@H]3C(=O)N(C)CC(=O)N(C)[C@@H](C(C)C)C(=O)O[C@@H]2C)c(N)c1=O | 43.2% (inactive)
14 | C[C@@H]1C[C@@H]([C@@H](C)CC2CC(=O)NC(=O)C2)C(=O)[C@@H](C)C1 | 30.2% (inactive)
15 | CC(=O)N[C@H]1C(O[C@@H]2O[C@H](C[C@@H](O)[C@H]3O[C@@H](N4CCC(=O)NC4=O)[C@H](O)[C@@H]3O)[C@H](O)[C@H](O)[C@H]2NC(=O)/C=C/CCCCCCCCCCC(C)C)OC(CO)[C@@H](O)[C@@H]1O (stereo partly specified) | 52.8% (inactive)
16 | C[C@@H]1CC2C3CCC4=CC(=O)C=CC4(C)[C@@]3(F)[C@@H](O)CC2(C)[C@@]1(O)C(=O)CO (stereo partly specified) | 105% (inactive)

Row | SMILES | viability
17 | Nc1nc2ncc(CNc3ccc(C(=O)NC(CCC(=O)O)C(=O)O)cc3)nc2c(=O)[nH]1 (stereo unspecified) | 99.5% (inactive)
18 | C=C(C)[C@H]1CC=C(CO)CC1 | 96% (inactive)
19 | O=C1OC2(c3ccc(O)cc3Oc3cc(O)ccc32)c2ccccc21 | 96% (inactive)
20 | OCCN(CCO)c1nc(N2CCCCC2)c2nc(N(CCO)CCO)nc(N3CCCCC3)c2n1 | 96.3% (inactive)
21 | COc1ccc(CCN(C)CCCN2CCc3cc(OC)c(OC)cc3CC2=O)cc1OC | 97.1% (inactive)
22 | NCC(=O)N[C@@H](CCCN=C(N)N)C(=O)NCC(=O)N[C@@H](CC(=O)O)C(=O)N[C@@H](CC(N)=O)C(=O)N1CC[C@@H](C(=O)O)C1 | 98% (inactive)
23 | CCn1cc(C(=O)O)c(=O)c2ccc(C)nc21 | 98.4% (inactive)
24 | CC(C)C[C@@H](NC(=O)[C@@H](O)[C@H](N)Cc1ccccc1)C(=O)O | 94.5% (inactive)
25 | C[C@@H]1CC[C@]2(C(=O)O)CC[C@]3(C)C(=CCC4[C@@]5(C)C[C@@H](O)[C@H](O)[C@@](C)(CO)C5CC[C@]43C)C2[C@H]1C (stereo partly specified) | 94.3% (inactive)
26 | O=c1[nH]c(=O)n(C2CCCO2)cc1F (stereo unspecified) | 101% (inactive)
27 | O=c1c(-c2ccc(O)cc2)coc2cc(O)cc(O)c12 | 87.8% (inactive)
28 | Nc1c(N=Nc2ccc(-c3ccc(N=Nc4cc(S(=O)(=O)O)c5ccccc5c4N)cc3)cc2)cc(S(=O)(=O)O)c2ccccc12 | 86.5% (inactive)
29 | COc1ccc2cc([C@H](C)C(=O)O)ccc2c1 | 85.6% (inactive)
30 | CC(=O)[C@H]1[C@H](C#N)CC2C3CC=C4C[C@@H](O)CCC4(C)C3CCC21C (stereo partly specified) | 94.8% (inactive)
31 | Cn1c(=O)c2[nH]cnc2n(C)c1=O | 97.1% (inactive)
